What all share (test): NCI-60 one-dose screen, 48 h (100 = growth as untreated, 0 = no growth, -100 = all killed)
What all share (details): 10 µM

Assay [1] has as its system HT29 colon.
For assay [2], the system named is SNB-19 CNS.
In assay [3] the test system is U251 CNS.
Assay [4] concerns PC-3 prostate.
Assay [5] concerns SK-MEL-5 melanoma.
Assay [6] has as its system UACC-62 melanoma.
Assay [7] concerns LOX IMVI melanoma.
Assay [8] deals with SK-MEL-28 melanoma.
The test system of assay [9] is SK-MEL-2 melanoma.
Assay [10] relates to EKVX NSCLC.
Assay [11] concerns SN12C renal.
Assay [12] relates to UO-31 renal.
The subject of assay [13] is TK-10 renal.
In assay [14] the test system is ACHN renal.
For assay [15], the system named is CAKI-1 renal.
Assay [16] concerns CCRF-CEM leukemia.
In assay [17] the test system is MOLT-4 leukemia.
For assay [18], the system named is SR leukemia.
For assay [19], the system named is A498 renal.

About 83,000 compounds went through this panel and 20% of them were active in at least one assay; those are over-represented in the sample as a whole.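 Method: cells in 96-well plates; compound added at one concentration; 48 h incubation; percent growth measured; values under 10 scored active.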 Unmarked numbers belong to inactive results. Calls of active or inactive are those of the source.

Turning to `COc1ccc(-c2csc(NC(=O)CSc3nc(C)c(-c4ccccc4)n3Nc3ccccc3)n2)cc1`, the growth in assay [1] was 67.7%; in assay [2], 82.7%; in assay [3] it was 61.7%; in assay [4] it was 34%; in [5], 54.4%; in assay [6], 47%. For the same compound, the growth in assay [7] is 36.8%; in assay [8] it was 89.6%; in assay [9] it was 82%; in assay [10], 38.3%; in [11] it was 42.1%; in assay [12], 4.89% (active). Further, the growth in [13] is 86.1%; in assay [14], 59%; in [15], 20%; in assay [16], 28.3%; in assay [17] it was 31.1%; in [18] it was 40.7%.
Regarding `O=C1/C(=C/c2ccc(Cl)cc2)SC(=Nc2ccc(Cl)cc2)N1Cc1nc2ccccc2[nH]1`, the growth in assay [1] was 97%; in assay [2], 75%; in assay [3], 76.2%; in assay [4], 41.6%; in [5], 81.3%; in [6] it was 64.6%. Also, the growth in assay [7] is 78%; in [8], 92.6%; in assay [9], 88.4%; in [10] it was 64.5%; in assay [11], 79.3%; in assay [12], 37.5%. Moreover, the growth in assay [13] was 104%; in [14], 91.9%; in assay [15], 8.38% (active); in assay [16], 62.6%; in assay [17], 57.3%; in assay [18], 46.6%.
In the case of `CCCCCCCCCCCC[n+]1ccc(C(N)=O)cc1`, the growth in assay [1] was 5.01% (active); in [2], 18.6%; in assay [3] it was -3.1% (active); in assay [4], -18.2% (active); in assay [5], -6.99% (active); in [6], 29%. Moreover, the growth in assay [7] is 25.6%; in assay [8] it was 57.8%; in assay [9], 30.9%; in assay [10], 22.2%; in assay [11] it was 12.3%; in assay [12], 64.4%. For the same compound, the growth in assay [13] was -28% (active); in [14], 87.5%; in assay [15], 41.1%; in [19] it was 78.9%; in assay [16] it was 13%; in assay [17], 13.6%. Moreover, the growth in [18] is 14.5%.
On to `COc1cc(-c2cc(C(=O)N3CCN(C(=O)c4ccccc4NCc4cccs4)CC3)nc3cc(-c4ccccc4)nn23)cc(OC)c1OC`, for which the growth in assay [1] is 28%; in assay [2], 85.1%; in [3], 72.1%; in assay [4], 34%; in [5], 37.9%; in [6], 60%. Besides, the growth was 70% in assay [7]; 81.5% in assay [8]; 68.4% in assay [9]; 94.4% in assay [10]; 87.5% in assay [11]; 39.8% in assay [12]. The growth in [13] was 70.1%; in assay [14], 73.9%; in assay [15], 55.2%; in assay [19] it was 74.2%; in [16] it was 73.9%; in assay [17], 79.3%. For the same compound, in assay [18], the growth is 23%.
Turning to `Nc1nc(N)c(NC(=O)CNc2ccc(C(=O)O)cc2)c(N)n1`, the growth is 107% in [1]; 105% in [2]; 105% in assay [3]; 101% in assay [4]; 103% in assay [5]; 101% in [6]. The growth was 98.3% in assay [7]; 97.9% in [8]; 102% in [9]; 97.1% in assay [11]; 94.1% in [12]; 108% in assay [13]. The growth in assay [14] is 115%; in assay [15] it was 91.5%; in assay [19], 101%; in assay [16], 98%; in assay [17], 107%.
On to `COc1ccc(-c2nsc3c2NC(=O)CC3c2ccc(F)cc2)cc1` (stereo not given), for which the growth in assay [1] was 4.71% (active); in assay [2], 72.5%; in [3] it was 33.6%; in [4] it was 39.1%; in [5] it was 20.5%; in assay [6] it was 51.2%. The growth in assay [7] is 44.4%; in [8], 57.5%; in assay [9], -11.7% (active); in assay [11] it was 51.6%; in [12], 48.7%; in assay [13] it was 38.5%. Also, the growth in [14] was 47.1%; in [15] it was 24.3%; in assay [19] it was 53.8%; in assay [16], 45.3%; in [17] it was 21.7%; in [18], 3.34% (active).
For `COc1ccc2c(c1)C(=O)c1c-2c(=O)n(CCCN(C)C)c2cc(OC)c(OC)cc12`, the growth in [1] is 60.6%; in [2] it was 59.2%; in [3] it was 43.8%; in assay [4], 72.2%; in assay [5] it was 86.8%; in assay [6], 77%. The growth in assay [7] was 17.3%; in assay [8], 111%; in [9] it was 69%; in assay [10], 113%; in [11], 53.1%; in assay [12], 64.6%. Also, the growth was 102% in assay [13]; 31.9% in assay [14]; 10.6% in [15]; 85.5% in [19]; 15.4% in assay [16]; 13.8% in [17]. Further, the growth in assay [18] was 1.53% (active).
With `Cc1ccc(S(=O)(=O)Oc2ccc3c4c(c(=O)oc3c2)CCCCC4)cc1`, the growth in assay [1] was 6.29% (active); in [2], 86.8%; in [3], 38.7%; in assay [4], 33.5%; in assay [5], 20.5%; in [6], 56.5%. Also, the growth is 62.8% in assay [7]; 79.5% in [8]; 66.2% in assay [11]; 64.6% in [12]; 74.3% in assay [13]; 78.7% in [14]. Besides, the growth is 59.6% in assay [15]; 61.8% in assay [19]; 43% in [16]; 42.2% in [17]; 2.57% (active) in [18].
